Consider 19 molecules from PubChem BioAssay (NCI).

A short description of experiment [1]: NCI Yeast Anticancer Drug Screen. Data for the rad50 strain (AID 155).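 Note: 0% = growth of vehicle-only cultures of the same strain.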 As to conditions: S. cerevisiae rad50 strain growth inhibition; at 50.0 µM; active compounds read high. Put shortly:
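A DNA repair-deficient yeast mutant serves as the test organism; compound-induced growth inhibition is calculated against vehicle-treated cells.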

A short description of experiment [2]: NCI Yeast Anticancer Drug Screen. Data for the mec2-1 strain (AID 157). The note with it: S. cerevisiae mec2-1 strain, at 50.0 µM, active compounds read high. The procedure, abridged: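 mec2-1 yeast strain, carrying an alteration in DNA damage repair or cell cycle control, was exposed to compounds; growth inhibition was measured relative to vehicle-treated controls.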

A short description of experiment [3]: NCI Yeast Anticancer Drug Screen. Data for the sgs1 mgt1 strain (AID 161).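 Note: 0% = growth of cultures given vehicle only.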 The note with it: S. cerevisiae sgs1 mgt1 strain, at 50.0 µM, active compounds read high. Put shortly:
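Percent growth inhibition was derived by comparing compound-exposed mutant yeast with vehicle-exposed cultures. The strain carries alterations in DNA damage repair.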

A short description of experiment [4]: NCI Yeast Anticancer Drug Screen. Data for the cln2 rad14 strain (AID 165).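 Note: 0% = growth equal to vehicle treated cultures.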 The note with it: S. cerevisiae cln2 rad14 strain, at 50.0 µM, active compounds read high. The procedure, abridged:
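Yeast carrying cln2 and rad14 alterations (cell cycle control and DNA damage repair) were exposed to compounds. Growth inhibition was measured against vehicle-treated controls.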

Experiment [5] can be described thus: NCI Yeast Anticancer Drug Screen. Data for the bub3 strain (AID 167). The note with it: S. cerevisiae bub3 mutant strain, at 50.0 µM, active compounds read high. The procedure, abridged: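 Inhibition values come from growth of compound-treated mutant yeast normalised to vehicle-treated controls.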
The nature of experiment [6]: NCI Yeast Anticancer Drug Screen. Data for the mlh1 rad18 strain (AID 175). The note with it: S. cerevisiae mlh1 rad18 strain growth inhibition; at 50.0 µM; active compounds read high. The procedure, abridged: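 Growth inhibition of the yeast strain was measured after compound exposure and expressed relative to vehicle-treated controls. The strain carries defined defects in DNA damage repair.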

SMILES strings stand for the structures. Values joined by “and” are separate entries in the source; they are usually repeats but may differ in a detail not shown here. Equal entries are not always repeated. About 79,000 compounds went through this panel and 15% of them were active in at least one assay; those are over-represented in the sample as a whole. Values without a mark were called inactive. Active and inactive are the calls of the source. Cut-off read from the data, not from the text of the source: active = growth inhibition above about 70%; inactive = the rest.

With `CC(Cl)CN(CC(C)Cl)c1ccc(-c2ccccc2)cc1` (centres undefined), the growth inhibition in experiment [1] is 5.25%; in experiment [2] it was -13.8%; in experiment [3] it was 12.7%; in experiment [4] it was 18%; in experiment [5], -5%; in experiment [6] it was -30.9%.

Turning to `CCOC(=O)/C(=C\c1ccc(OC)cc1)[Se]c1ccccc1`, the growth inhibition was 50% in experiment [1]; -11% in experiment [2]; 39.5% in experiment [3]; 13.8% in experiment [4]; 44.6% in experiment [5]; 59.9% in experiment [6].

Take `Cc1csc(N/C(=N/[N+](=O)[O-])N(C)C)n1`: the growth inhibition was -35.5% in experiment [1]; 0.65% in experiment [2]; -9.15% in experiment [3]; -10.8% in experiment [4]; 2.1% in experiment [5]; -3.7% in experiment [6].

As to `c1cc[c]([Ge]([c]2ccccc2)[c]2ccccc2)cc1.c1cc[c]([Ge]([c]2ccccc2)[c]2ccccc2)cc1`, the growth inhibition in experiment [1] is 7.75%; in experiment [2], 1.45%; in experiment [3], -1.7%; in experiment [4] it was -4%; in experiment [5] it was 4.8%; in experiment [6] it was -3.65%.

For the molecule `COc1cc([C@@H]2c3cc4c(c(O)c3C[C@H]3COC(=O)[C@@H]32)OCO4)cc(OC)c1OC`, the growth inhibition in experiment [1] was -5.65% and 13.2%; in experiment [2] it was 9.3% and 7.85%; in experiment [3], 2.65% and 2.95%; in experiment [4], 0.1% and 15.8%; in experiment [5] it was 15.4% and 23.4%; in experiment [6] it was 28.2% and 30.5%.

Consider `O.O.O=C(O)CC(=O)O.[NH-]C1CCCCC1[NH-].[Pt+2]` (centres undefined), for which the growth inhibition in experiment [1] was -25.4%; in experiment [2], -5.3%; in experiment [3], -20.4%; in experiment [4] it was -18.9%; in experiment [5] it was 2.75%; in experiment [6], -28.6%.

For the molecule `C/C=C/C1(CCCC)C(=O)NC(=O)NC1=O`, the growth inhibition in experiment [1] is 9.8%; in experiment [2], 3.35%; in experiment [3], 4.15%; in experiment [4], 8.75%; in experiment [5], -2.6%; in experiment [6], -20.8%.

As to `Oc1ccc2ccccc2c1N=Nc1ccccc1`, the growth inhibition in experiment [1] is -10.8% and 10.3%; in experiment [2], -6.5% and -18.8%; in experiment [3] it was -12.6% and -7.95%; in experiment [4] it was -21.9% and -9.7%; in experiment [5] it was 0.9% and -18.4%; in experiment [6], 3.1% and 2.3%.

As to `CCOC(=O)C1C(=O)C(=O)N2CCc3c([nH]c4ccccc34)C12` (centres undefined), the growth inhibition was 17.5% in experiment [1]; 7.55% in experiment [2]; 34% in experiment [3]; 12.4% in experiment [4]; -3% in experiment [5]; 15.6% in experiment [6].

Take `COc1ccc2nc3ccccc3c(NCCCCCCN(CCCl)CCCl)c2c1`: the growth inhibition in experiment [1] was 88.2% (active); in experiment [2], 79.1% (active); in experiment [3], 80.8% (active); in experiment [4], 86.3% (active); in experiment [5] it was 48.4%; in experiment [6], 82.9% (active).

On to `C1=C[N-]c2c3c(ccc2=C1)=CC=C[N-]3.C1=C[N-]c2c3c(ccc2=C1)=CC=C[N-]3.[Cl][Ru][Cl]`, for which the growth inhibition is 70.3% (active) in experiment [1]; 28.3% in experiment [2]; 49% in experiment [3]; 44.4% in experiment [4]; 61% in experiment [5]; 33.8% in experiment [6].

For the molecule `CCN1C(=O)C(=C/C=C/c2ccc(OC)cc2)C(=O)N(CC)C1=S`, the growth inhibition in experiment [1] is 37.4%; in experiment [2], 10.8%; in experiment [3], 46.4%; in experiment [4] it was 11.8%; in experiment [5], 13.8%; in experiment [6], 36.7%.

As for `C[C@]12CCNC(=O)C=C1CC[C@@H]1C2CC[C@@]2(C)C1CC[C@@H]2OC(=O)COc1ccc(N(CCCl)CCCl)cc1` (some centres undefined), the growth inhibition in experiment [1] is 24.4%; in experiment [2], 25.1%; in experiment [3], 21.6%; in experiment [4] it was 60%; in experiment [5], 35.8%; in experiment [6], -26.1%.

On to `COc1cccc(C=C2C(=O)NC(=S)NC2=O)c1O`, for which the growth inhibition in experiment [1] was -8.95%; in experiment [2] it was -12.6%; in experiment [3], -4.35%; in experiment [4] it was 15.7%; in experiment [5], -2.25%; in experiment [6], 26.6%.

Take `CC1(C)OC(C=O)C2CC(=O)c3c(O)cccc3C2(C)O1` (centres undefined): the growth inhibition in experiment [1] was 33.4%; in experiment [2], -1.45%; in experiment [3], 12.9%; in experiment [4], -4.15%; in experiment [5], 11.9%; in experiment [6], 0.35%.

As for `COCCOC(=O)CCl`, the growth inhibition in experiment [1] was -4.35%; in experiment [2] it was 0.4%; in experiment [3], 10.9%; in experiment [4], 0.45%; in experiment [5] it was -0.7%; in experiment [6] it was 25.5%.

With `CCCC(C)OP(=O)(OCC)OCC` (centres undefined), the growth inhibition in experiment [1] is 2.2%; in experiment [2] it was -2.7%; in experiment [3], -5.35%; in experiment [4], -48.4%; in experiment [5] it was 14.4%; in experiment [6] it was -3.5%.

`O=C1[C@@H]2[C@H](C(=O)N1c1ccccc1)[C@H]1CC[C@H]2N1C(=O)c1ccccc1`: the growth inhibition in experiment [1] is 18.9%; in experiment [2], 17.4%; in experiment [3] it was 2.2%; in experiment [4], 2.75%; in experiment [5], 13.2%; in experiment [6] it was 6.5%.

Consider `COC1CC(OC2C(C)OC(OC3C(C)OC(OC4C(C)OC(O[C@H]5CC[C@@]6(C)C(=CC[C@]7(O)[C@@H]6C[C@@H](OC(C)=O)[C@@]6(C)[C@]7(O)CC[C@@]6(O)C(C)=O)C5)CC4OC)CC3OC)CC2OC)OC(C)C1O` (some centres undefined), for which the growth inhibition in experiment [1] was -7.85%; in experiment [2], -7.45%; in experiment [3], -9.55%; in experiment [4] it was -3.7%; in experiment [5], -12.7%; in experiment [6], -47.1%.
